{"source": "PubChem BioAssay (NCATS)", "note": "Results filed as inconclusive are left out. Where a call stands in place of a potency, no number is given. The source made the active and inactive calls. The call rests on the fitted dose curve; in most records, active means well fitted inhibition curve with a large enough effect; inconclusive means small, poorly fitted or top-dose-only effect; inactive means no such curve, though single readings can be large or run the other way. Potency means the concentration at half of the fitted maximal effect.", "data": [{"test": "qHTS Screen of the MIPE 4.0 Collection Against Ewings Sarcoma (TC71) (AID 1259253); further: nearly all actives have a fitted effect of over 40% in size", "settings": "TC71 Ewing sarcoma viability, CellTiter-Glo, 48 h; series mostly up to 45.8 µM", "method_in_brief": "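Here, cells in 5% FBS RPMI were exposed for two days (48 h) to compound dilutions added four hours after plating. ATP-based CellTiter-Glo luminescence measured viability, normalized to vehicle and no-cell blanks.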", "values": [{"smiles": "CC(C)C(=O)Oc1ccc(CO)cc1[C@H](CCN(C(C)C)C(C)C)c1ccccc1", "Potency": "inactive"}, {"smiles": "CN(C)c1cc(NC(=O)CNC(C)(C)C)c(O)c2c1C[C@@H]1C[C@H]3[C@H](N(C)C)C(=O)C(C(N)=O)=C(O)[C@@]3(O)C(=O)C1=C2O", "Potency": "inactive"}, {"smiles": "C[N+](C)(C)CC(=O)O", "Potency": "inactive"}, {"smiles": "COc1ccc(C2Sc3ccccc3N(CCN(C)C)C(=O)C2OC(C)=O)cc1", "note": "(centres undefined)", "Potency": "inactive"}, {"smiles": "Clc1ccc(C(c2ccc(Cl)cc2)n2cc[n+](CC(OCc3ccc(Cl)cc3Cl)c3ccc(Cl)cc3Cl)c2)cc1", "note": "(centres undefined)", "Potency": "20.9 µM (active)"}, {"smiles": "CC=CC[C@@H](C)C(=O)[C@H]1C(=O)N[C@@H](C(C)C)C(=O)N(C)CC(=O)N(C)[C@@H](CC(C)C)C(=O)N[C@@H](C(C)C)C(=O)N(C)[C@@H](CC(C)C)C(=O)N[C@@H](C)C(=O)N[C@H](C)C(=O)N(C)[C@@H](CC(C)C)C(=O)N(C)[C@@H](CC(C)C)C(=O)N(C)[C@@H](C(C)C)C(=O)N1C", "Potency": "16.6 µM (active)"}, {"smiles": "CCn1cc(C(=O)O)c(=O)c2ccc(C)nc21", "Potency": "inactive"}, {"smiles": "O=c1cc(-c2ccccc2)oc2cc(O)c(O)c(O)c12", "Potency": "23.5 µM (active)"}, {"smiles": "O=C(CCc1ccc(O)cc1)c1c(O)cc(O)cc1O[C@@H]1O[C@H](CO)[C@H](O)[C@H](O)[C@H]1O", "Potency": "inactive"}, {"smiles": "Cc1ccc(C(=O)Nc2cccc(C(F)(F)F)c2)cc1Nc1nc(-c2cccnc2)nc2c1cnn2C", "Potency": "18.7 µM (active)"}, {"smiles": "Nc1nc(F)nc2c1ncn2[C@@H]1O[C@H](COP(=O)(O)O)[C@@H](O)[C@H]1O", "Potency": "14.8 µM (active)"}, {"smiles": "Cc1nc(N)sc1-c1ccnc(Nc2ccc(N3CCOCC3)cc2)n1", "Potency": "14.8 µM (active)"}, {"smiles": "CC1(C)CCC2=C(O1)c1ccccc1C(=O)C2=O", "Potency": "26.4 µM (active)"}, {"smiles": "O=C(O)C=Cc1ccc(O)c(O)c1", "Potency": "18.7 µM (active)"}, {"smiles": "CO[C@H]1C(=O)[C@]2(C)[C@@H](OC)C[C@H]3OC[C@@]3(OC(C)=O)[C@H]2[C@H](OC(=O)c2ccccc2)[C@]2(O)C[C@H](OC(=O)[C@H](O)[C@@H](NC(=O)OC(C)(C)C)c3ccccc3)C(C)=C1C2(C)C", "Potency": "inactive"}, {"smiles": "C[C@@H]1CCN(C(=O)CC#N)C[C@H]1N(C)c1ncnc2[nH]ccc12", "Potency": "inactive"}, {"smiles": "CCCCCN(C)CCC(O)(P(=O)(O)O)P(=O)(O)O", "Potency": "inactive"}, {"smiles": "CCOC1OC(=O)C[C@H]1NC(=O)[C@@H]1CCCN1C(=O)[C@@H](NC(=O)c1ccc(N)c(Cl)c1)C(C)(C)C", "note": "(some centres undefined)", "Potency": "inactive"}, {"smiles": "CC(=Cc1ccccc1)C=C1SC(=S)N(CC(=O)O)C1=O", "Potency": "inactive"}, {"smiles": "C=C1C(=O)[C@@]23C(CC[C@@H]1[C@H]2O)[C@@]12CO[C@]3(O)[C@@H](O)[C@@H]1C(C)(C)CC[C@@H]2O", "note": "(some centres undefined)", "Potency": "6.62 µM (active)"}, {"smiles": "O=c1cc(-c2ccc(O)cc2)oc2cc(O)cc(O)c12", "Potency": "20.9 µM (active)"}, {"smiles": "Nc1ncnc2c1ncn2[C@@H]1O[C@@H](CO)[C@H](O)[C@H]1O", "Potency": "inactive"}, {"smiles": "NS(=O)(=O)c1cccc2c1C(=O)c1cccc(O)c1C2=O", "Potency": "18.7 µM (active)"}, {"smiles": "CC[C@@]1(O)C[C@H](O[C@H]2C[C@H](N(C)C)[C@H](O[C@H]3C[C@H](O)[C@H](O[C@H]4CCC(=O)[C@H](C)O4)[C@H](C)O3)[C@H](C)O2)c2c(cc3c(c2O)C(=O)c2c(O)cccc2C3=O)[C@@H]1C(=O)OC", "Potency": "0.187 µM (active)"}]}]}
